Consider 33 compounds from PubChem BioAssay (NCATS).

Unmarked numbers belong to inactive results. Inconclusive results are not listed. Activity calls are given as the source filed them. Unless noted, the call rests on the fitted dose curve; in most records, active means well fitted curve in the direction sought with a large enough effect; inconclusive means small, poorly fitted or top-dose-only effect, or another doubt; inactive means no such curve, though single readings can be large; an effect the other way counts as inactive or inconclusive.

Experiment [1] addresses Glutaminase kidney isoform, mitochondrial (Homo sapiens) (UniProt O94925). Briefly: qHTS for Inhibitors of Glutaminase (GLS): LOPAC Validation (AID 624146). Further: nearly all actives have a fitted effect of over 60% in size. Further: potency means the concentration at half of the fitted maximal effect. Put shortly: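 Assay buffer: 45 mM KH2PO4 pH 8.2, 0.02% Tween-20. hKGA acts on L-glutamine (1 mM solution added); product glutamate is reported by an oxidase/peroxidase Amplex Red coupling, with fluorescence taken at baseline and 30 min.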
For orientation: qHTS replaces the single test concentration by a dilution series.

A short description of experiment [2]: qHTS of Trypanosoma Brucei Inhibitors: LOPAC Validation (AID 624147). Further: 0% is about no effect. Put shortly:
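T. brucei PYK with substrate was exposed to pin-transferred compounds across a concentration series, then started with 130 uM ADP (final). After 45 min at room temperature, Kinase-Glo Plus luminescence was read, normalized and curve-fitted.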

The target of experiment [3] is Glucagon-like peptide 1 receptor (Homo sapiens) (UniProt P43220). As to the kind of experiment: qHTS of GLP-1 Receptor Agonists: LOPAC Validation (AID 624148).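 Further: 0% is about no effect; higher luminescence signal means agonism.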 Summed up:
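HEK293 cells stably co-expressing GLP-1R and a cAMP-responsive luciferase reporter, plated 12 hours before compound, then incubated 4-6 hr at 37 deg C. Luminescence read 12 min after detection reagent.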

Experiment [4] can be described thus: qHTS of Nrf2 Activators: LOPAC Validation (AID 624149). Further: 0% is about no effect. Put shortly: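 AREc32_Fluc cells, 1000/well in OPTI-MEM with 5% FBS, grown overnight, then exposed to compounds for 24 hr at 37 deg C, 5% CO2. ARE-driven firefly luciferase read by Steady-Glo luminescence after 30 min at RT.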
Experiment [5] in a line: HTS Assay for Allosteric Antagonists of the Human D2 Dopamine Receptor: Hit Validation in HTRF (AID 624455).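 Further: stable D1 dopamine receptor cell line scored for blocking the D1 response; on the % scale 0 is the no-effect control and ±100 the full control effect.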 Put shortly: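 Hit validation in cells stably expressing the D1 dopamine receptor, run in HTRF format. Compounds were tested for their ability to inhibit the D1-mediated response.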
Experiment [6] is described as follows: qHTS assay for small molecule activators of the p53 signaling pathway (AID 651743; active means well fitted activation curve with a large enough effect in the signal ratio, not every such curve was filed as active; the % refers to the signal ratio; further: series mostly up to about 92 µM; % of control where 0% means no effect). The conditions noted are these: HCT-116 p53RE-bla, beta-lactamase FRET ratio, 16 h; activation: active compounds read high. Summed up: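 p53RE-bla HCT-116 cells carrying a beta-lactamase reporter under p53 response elements were exposed to compounds for 16 hours at 37 C. Reporter activity read as fluorescence after 2 hours at room temperature with LiveBLAzer B/G FRET substrate.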

Experiment [7] is described as follows: qHTS assay for small molecule agonists of the antioxidant response element (ARE) signaling pathway (AID 651741; active means well fitted activation curve with a large enough effect in the signal ratio; the % refers to the signal ratio; further: potency means the concentration at half of the fitted maximal effect). Put shortly: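 CellSensor ARE-bla HepG2 cells (2,000/well) carrying ARE-driven beta-lactamase, exposed 16 h at 37 C. LiveBLAzer B/G FRET substrate added for 2 h at room temperature; fluorescence intensity read.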

Chain of Glutaminase kidney isoform, mitochondrial (Homo sapiens) (O94925 whole entry, looked up, canonical isoform): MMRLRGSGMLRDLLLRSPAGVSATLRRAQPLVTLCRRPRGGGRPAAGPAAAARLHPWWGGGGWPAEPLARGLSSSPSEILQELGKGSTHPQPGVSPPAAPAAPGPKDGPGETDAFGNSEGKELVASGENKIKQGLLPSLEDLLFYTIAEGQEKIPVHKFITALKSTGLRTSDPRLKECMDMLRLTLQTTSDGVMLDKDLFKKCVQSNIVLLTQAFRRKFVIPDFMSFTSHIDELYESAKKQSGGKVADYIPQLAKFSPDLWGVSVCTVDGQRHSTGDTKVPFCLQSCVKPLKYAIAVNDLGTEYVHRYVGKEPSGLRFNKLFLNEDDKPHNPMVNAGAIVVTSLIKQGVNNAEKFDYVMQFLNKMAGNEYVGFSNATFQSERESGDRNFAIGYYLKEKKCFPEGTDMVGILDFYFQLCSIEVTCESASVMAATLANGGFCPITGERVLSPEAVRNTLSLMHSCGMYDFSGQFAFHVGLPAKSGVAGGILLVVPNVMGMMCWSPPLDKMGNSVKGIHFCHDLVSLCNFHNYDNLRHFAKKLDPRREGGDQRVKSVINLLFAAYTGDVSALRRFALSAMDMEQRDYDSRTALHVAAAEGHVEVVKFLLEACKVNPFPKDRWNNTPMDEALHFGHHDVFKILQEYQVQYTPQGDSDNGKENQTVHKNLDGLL
Chain of Glucagon-like peptide 1 receptor (Homo sapiens) (P43220 whole entry, looked up): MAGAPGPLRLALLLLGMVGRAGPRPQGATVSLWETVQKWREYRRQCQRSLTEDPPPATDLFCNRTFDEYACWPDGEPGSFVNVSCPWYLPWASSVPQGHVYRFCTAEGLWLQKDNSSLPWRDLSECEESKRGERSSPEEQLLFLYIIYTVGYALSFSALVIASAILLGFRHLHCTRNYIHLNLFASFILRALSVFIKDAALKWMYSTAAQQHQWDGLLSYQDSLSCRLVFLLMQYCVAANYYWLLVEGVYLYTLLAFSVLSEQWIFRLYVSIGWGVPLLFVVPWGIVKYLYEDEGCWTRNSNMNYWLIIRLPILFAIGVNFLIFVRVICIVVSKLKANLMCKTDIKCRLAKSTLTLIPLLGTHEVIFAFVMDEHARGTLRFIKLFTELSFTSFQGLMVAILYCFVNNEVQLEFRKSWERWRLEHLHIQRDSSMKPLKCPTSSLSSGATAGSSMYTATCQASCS

Consider `NS(=O)(=O)C#Cc1ccccc1`, for which the Potency entry in experiment [1], in experiment [2] and in experiment [5] was “inactive” in each case. The compound was called inactive in experiment [3] and in experiment [4].
As for `CNC(=O)[C@H]1O[C@@H](n2cnc3c(NCc4ccc(N)cc4)ncnc32)[C@H](O)[C@@H]1O`, the Potency result in experiment [1], in experiment [2] and in experiment [5] was “inactive” throughout. Moreover, the result in experiment [3] and in experiment [4] was inactive.
As to `NCCSSCCN`, the Potency entry in experiment [1], in experiment [2] and in experiment [5] was “inactive” each time. For the same compound, the compound was classed as inactive in experiment [3] and in experiment [4].
Turning to `CN1CCc2ccccc2Cc2[nH]c3ccccc3c2CC1`, in experiment [1], the Potency was 8.91 µM (active). Moreover, the Potency entry in experiment [2] and in experiment [5] was “inactive” throughout. Moreover, the outcome in experiment [3] and in experiment [4] was inactive.
As for `C[N+](C)(CCCCCC[N+](C)(C)CCCN1C(=O)c2cccc3cccc(c23)C1=O)CCCN1C(=O)c2cccc3cccc(c23)C1=O`, the Potency result in experiment [1], in experiment [2] and in experiment [5] was “inactive” throughout. The call in experiment [3] and in experiment [4] was inactive.
On to `CN(C)c1ccc(/C=C2\C(=O)Nc3ccccc32)cc1`, for which the Potency entry in experiment [1], in experiment [2] and in experiment [5] was “inactive” in each case. Besides, the result in experiment [3] and in experiment [4] was inactive.
Take `O=C(O)CC1CC(c2ccccc2)=NO1` (configuration not stated): the Potency entry in experiment [1], in experiment [2] and in experiment [5] was “inactive” throughout. Besides, the compound was classed as inactive in experiment [3] and in experiment [4].
Consider `N[C@@H](CC(=O)O)C(=O)O`, for which the Potency result in experiment [1], in experiment [2] and in experiment [5] was “inactive” throughout. Moreover, the call in experiment [3] and in experiment [4] was inactive.
As to `Nc1ncnc2c1ncn2[C@@H]1O[C@H](COP(=O)(O)OP(=O)(O)OP(=O)(O)OP(=O)(O)OC[C@@H]2O[C@H](n3cnc4c(N)ncnc43)[C@@H](O)[C@H]2O)[C@@H](O)[C@H]1O`, the Potency entry in experiment [1] and in experiment [2] was “inactive” each time. Moreover, in experiment [4], the compound was classed as inactive.
With `O=C(c1cc(O)c(O)c([N+](=O)[O-])c1)c1ccccc1F`, the Potency in experiment [1] was 4.47 µM (active). Further, the Potency result in experiment [2] and in experiment [5] was “inactive” throughout. The outcome in experiment [3] and in experiment [4] was inactive.
With `CCCCCCCCCCCCCCCCCC(=O)OC(CC(=O)O)C[N+](C)(C)C` (configuration not stated), the Potency result in experiment [1], in experiment [2] and in experiment [5] was “inactive” in each case. Moreover, the call in experiment [3] and in experiment [4] was inactive.
For `OC[C@H]1O[C@@H](n2cnc3c(NC4CCCCC4)ncnc32)[C@H](O)[C@@H]1O`, the Potency result in experiment [1], in experiment [2] and in experiment [5] was “inactive” each time. The call in experiment [3] and in experiment [4] was inactive.
As to `Nc1nc(SCc2ccc([N+](=O)[O-])cc2)c2ncn([C@@H]3O[C@H](CO)[C@@H](O)[C@H]3O)c2n1`, the Potency entry in experiment [1], in experiment [2] and in experiment [5] was “inactive” throughout. Besides, the result in experiment [3] and in experiment [4] was inactive.
Take `CCN(CC)c1ncnc2c1ncn2[C@@H]1O[C@H](COP(=O)(O)OP(=O)(O)C(Br)(Br)P(=O)(O)O)[C@@H](O)[C@H]1O`: the Potency result in experiment [1], in experiment [2] and in experiment [5] was “inactive” throughout. Also, the result in experiment [3] and in experiment [4] was inactive.
`CNCC[C@H](Oc1ccc(C(F)(F)F)cc1)c1ccccc1`: the Potency entry in experiment [1], in experiment [2] and in experiment [5] was “inactive” each time. The compound was called inactive in experiment [3] and in experiment [4].
On to `Nc1ncnc2c1ncn2[C@@H]1O[C@H](COP(=O)(O)CP(=O)(O)OP(=O)(O)O)[C@@H](O)[C@H]1O`, for which the Potency entry in experiment [1], in experiment [2] and in experiment [5] was “inactive” throughout. Further, the result in experiment [3] and in experiment [4] was inactive.
Regarding `Fc1cccc(/C=N/N=C/c2cccc(F)c2)c1`, the Potency result in experiment [1], in experiment [2] and in experiment [5] was “inactive” throughout. For the same compound, the outcome in experiment [3] and in experiment [4] was inactive.
Consider `NC(=S)c1ccc[n+]([C@@H]2O[C@@H](COP(=O)([O-])OP(=O)(O)OC[C@H]3O[C@@H](n4cnc5c(N)ncnc54)[C@H](OP(=O)(O)O)[C@@H]3O)C(O)C2O)c1` (some centres not stated), for which the Potency entry in experiment [1], in experiment [2] and in experiment [5] was “inactive” throughout. Besides, the compound was classed as inactive in experiment [3] and in experiment [4].
In the case of `C#CCN1C(C)=C(C(=O)OC)C(c2cccc([N+](=O)[O-])c2)C(C(=O)OCC)=C1C` (configuration not stated), the Potency entry in experiment [1], in experiment [2] and in experiment [5] was “inactive” throughout. In addition, the compound was classed as inactive in experiment [3] and in experiment [4].
`Oc1ccccc1O`: the Potency in experiment [1] was 2 µM (active). Further, the Potency result in experiment [2] and in experiment [5] was “inactive” throughout. In experiment [3], the compound was classed as inactive. Also, in experiment [6], the activation was 25.3%.
`C=CC(C)=C[C@@]1(C)SC(=O)C(C)=C1O`: the Potency entry in experiment [1], in experiment [2] and in experiment [5] was “inactive” throughout. Further, the result in experiment [3] and in experiment [4] was inactive.
With `CC(C)NC[C@H](O)COc1cccc2[nH]ccc12`, the Potency result in experiment [1], in experiment [2] and in experiment [5] was “inactive” throughout. Besides, in experiment [3], the outcome was inactive.
On to `O=C(Nc1ccccc1)c1cc([N+](=O)[O-])ccc1Cl`, for which the Potency entry in experiment [1], in experiment [2] and in experiment [5] was “inactive” in each case. Moreover, the result in experiment [3] and in experiment [4] was inactive. Moreover, in experiment [7], the Potency was 1.22 µM (active). Moreover, the activation in experiment [6] was 4.29%.
For `CCCn1c(=O)c2[nH]c(-c3ccc(OCC(=O)NCCN)cc3)nc2n(CCC)c1=O`, the Potency result in experiment [1], in experiment [2] and in experiment [5] was “inactive” each time. Besides, the outcome in experiment [3] and in experiment [4] was inactive.
Turning to `CN1C2CC(OC(=O)[C@H](CO)c3ccccc3)CC1C1OC12` (some centres not stated), the Potency entry in experiment [1], in experiment [2] and in experiment [5] was “inactive” throughout. The outcome in experiment [3] and in experiment [4] was inactive.
Turning to `Brc1c(Br)c(Br)c2n[nH]nc2c1Br`, the Potency entry in experiment [1], in experiment [2] and in experiment [5] was “inactive” each time. Moreover, the compound was called inactive in experiment [3] and in experiment [4].
`CCCC1(C)C(C#N)(C#N)C1(C#N)C#N`: the Potency result in experiment [1], in experiment [2] and in experiment [5] was “inactive” throughout. The call in experiment [3] and in experiment [4] was inactive.
For `Cc1ccc(C(=O)O[C@H](C(=O)O)[C@@H](OC(=O)c2ccc(C)cc2)C(=O)O)cc1` (tested in a mixture with another compound), the Potency result in experiment [1], in experiment [2] and in experiment [5] was “inactive” each time. The compound was classed as inactive in experiment [3] and in experiment [4].
In the case of `C[N+]1(C)C2CC(OC(=O)[C@H](CO)c3ccccc3)CC1C1OC12` (some centres not stated), the Potency entry in experiment [1], in experiment [2] and in experiment [5] was “inactive” in each case. Moreover, the outcome in experiment [3] and in experiment [4] was inactive.
As for `O=[N+]([O-])c1ccc2c(c1)S(=O)(=O)C=C2`, the Potency entry in experiment [1], in experiment [2] and in experiment [5] was “inactive” in each case. Also, the call in experiment [3] was inactive.
With `Nc1ncnc2c1c(I)cn2[C@@H]1C[C@H](N)[C@@H](O)[C@H]1O`, the Potency result in experiment [1], in experiment [2] and in experiment [5] was “inactive” each time. For the same compound, the compound was called inactive in experiment [3] and in experiment [4].
Regarding `CCCCC/C=C\CC(O)/C=C/c1cccc(CC(O)CCCCO)n1` (configuration not stated), the Potency entry in experiment [1], in experiment [2] and in experiment [5] was “inactive” each time. In addition, in experiment [3], the outcome was inactive.
With `O=C(O)c1cc([N+](=O)[O-])ccc1NCCCc1ccccc1`, the Potency entry in experiment [1], in experiment [2] and in experiment [5] was “inactive” throughout. Besides, the compound was called inactive in experiment [3] and in experiment [4].
